Measured values: the supplement of paper PMC3334620
Over roughly 33,000 sequences, “E-score (-0.5 to 0.5)” has its median near -0.0059; the highest 2% begin near 0.26. The sample as a whole holds a higher share of the highest values than the screen did.

Biological target: T1, Cin5 (UniProt P40917)
T1 sequence: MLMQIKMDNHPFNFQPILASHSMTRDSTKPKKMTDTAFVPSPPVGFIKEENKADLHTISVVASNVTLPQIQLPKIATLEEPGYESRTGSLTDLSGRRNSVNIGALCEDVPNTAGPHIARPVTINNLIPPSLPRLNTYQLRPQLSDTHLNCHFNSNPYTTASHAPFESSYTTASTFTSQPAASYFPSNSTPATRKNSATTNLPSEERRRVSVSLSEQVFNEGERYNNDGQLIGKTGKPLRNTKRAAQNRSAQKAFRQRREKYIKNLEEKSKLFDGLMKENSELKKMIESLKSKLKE
Test: PBM E-score (8-mer binding enrichment) (E-score (-0.5 to 0.5)); higher = stronger / more preferred TF binding
Conditions: protein concentration: 100 nM; construct: GST-full length
Procedure: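 Universal 'all 10-mer' protein binding microarrays (Agilent AMADID 015681) probed with GST-tagged S. cerevisiae TFs (full-length or DBD) made by in vitro transcription/translation (PURExpress), about 100-200 nM. Bound TF was detected with fluorescent anti-GST. Each ungapped 8-mer (which stands for itself and its reverse complement) is scored by the PBM enrichment score (E-score), a modified Wilcoxon-Mann-Whitney statistic from -0.5 to +0.5, computed with the Universal PBM Analysis Suite. Scale: above 0.35 generally sequence-specific binding.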

Sequence	PBM E-score
ATAATTTC	0.136
ACTATAGG	-0.0568
ATCATATA	0.269
CCGGTAGG	-0.163
ATTATGCC	0.15
CCATTATC	0.0699
GGTATAAA	0.154
ATCAGCAA	0.0322
CATCTCAA	0.0545
ACATTAAA	0.152
ATGGAATC	0.242
GAGACGAA	0.0297
CTCAAACA	0.0626
CAAGACGA	-0.0306
ATAAGCGC	0.188
CCTTCCAG	-0.127
CTGCATTA	-0.154
ACTATGTG	0.0904
ACCCTTAG	-0.101
AGTCTCAG	-0.123
ATTAGATG	0.239
CCACCTCC	-0.266
CGATTTAG	0.182
ACTACATA	0.207
AGGAGACC	-0.201

Sequence	PBM E-score
AACAATTA	0.295
ACTTCCCG	-0.0152
AGCAGAGA	0.0498
GAATGATC	-0.046
GATCAACA	-0.0699
AATGCATT	0.259
GTCACAAA	-0.0564
AAGGGTGA	-0.0502
AAATAATT	0.301
ACGCAGTA	-0.15
CAAGTTAC	0.104
GGACCTAA	-0.0416
GGCGGGTA	-0.194
ATAATATC	0.221
CATTATCG	0.0028
ACACGTAG	-0.151
ACAACTTA	0.184
GCCGCGAA	-0.133
AATCATAT	0.193
ACTTCTAT	0.0803
GCAATATA	0.185
CAGATGAG	0.0638
GGTATTTA	0.0824
GATACAAA	0.173
CGCATCGC	-0.195

Sequence	PBM E-score
CAGCAGAA	-0.0607
GTGTGATA	0.2
TCTTAGAA	0.0741
CGGGTGTA	0.0316
AATTTCCG	0.18
GAGTATAA	0.181
CCAAATTA	0.187
ATATCGCG	0.301
CCGTAAGC	0.332
AGACTTAA	-0.139
AATTACGG	0.141
ATATTAAT	0.362
CTATATTA	0.325
ATAATCGA	0.178
TTAATCAA	0.166
AAAAGAAT	0.257
CAATGAAA	0.0978
ATTAATCC	0.18
CAGACGAA	0.286
GGCCAGAC	-0.24
ATTTCCCC	0.0813
ATTACATG	0.297
AATACGTA	0.313
TCGATTAA	0.267
GAATTCCA	0.173

Sequence	PBM E-score
CATGGGGA	-0.0804
ATCGCTTA	0.0758
AAACCGCA	-0.142
TAAGCTTA	0.372
CGGTAAGC	0.114
AACGTACT	0.105
CAATGGTG	-0.161
AAACATAA	0.199
CGTATTTA	0.308
AACGTAAG	0.274
CATTTTAC	0.263
AATTACGT	0.278
GCACTCCA	-0.111
ACATGTAG	0.278
CACGTAAG	0.288
CACGAGAC	-0.11
CAACCGTC	-0.179
CCTGGGAG	-0.176
CTACACAG	-0.0209
TATAGTCA	0.0921
AATATAGA	0.186
TCCCTTAA	-0.186
TAAGCAGA	0.306
GTAAGCAC	0.319
AGGCATAC	0.0609

Sequence	PBM E-score
ATTAATGG	0.156
ATTATCAA	0.274
GACGTCCC	-0.0301
CCCCGGGC	-0.282
AACGCTAT	0.0739
TAATGTAA	0.33
ATACTCAG	0.258
CGCGGTAC	-0.0212
AGCTTACT	0.201
AGTAATAA	0.193
AACTGGGA	-0.0428
GGAATCCA	0.0132
GAAATGTA	0.143
ATTACTTA	0.411
GTGTAATA	0.193
CTCGATTA	0.264
ATAAGGCG	0.0483
CCTAATAC	0.113
CGGACGAA	0.15
CGATGGCA	-0.0471
ATCATAAA	0.131
TCATATAA	0.197
AAATGATT	0.294
TACTGAAA	0.267
AAAACTAA	0.275

Sequence	PBM E-score
CGTATGAA	0.188
AGATTGAA	0.0552
ATAATTAG	0.241
AGTAATCC	0.243
ATCTCTCA	0.216
CTTATGAA	0.0936
CCGTTGGC	-0.124
ACGTCATG	0.228
ACCAAACG	-0.038
GAACAGGA	-0.126
AAACCGCC	0.0261
ATATATAT	0.146
ATACAAAT	0.22
AATAACCT	0.061
AATTTATC	0.27
ACAATGTG	0.0255
AGTTGAAT	0.259
GTTATATA	0.271
GTTAGTAA	0.111
CATGTAAA	-0.054
ATCATTAA	0.221
CAGTAATC	0.15
CGAGATTA	0.244
CCGCGCGG	0.307
CATGTAAG	0.13

Sequence	PBM E-score
AAGATATG	0.268
ATTACGAG	0.299
ATGATAGA	-0.0131
CAGGAGGA	-0.315
ACAACATA	0.268
CGTGGAAG	0.129
ATGATTAG	0.223
AAATGTAC	0.19
ACTATTTC	0.228
ATTAAATC	0.205
CCGAAAGC	-0.328
GCTATTAC	0.0669
ATGATAAT	0.272
AGCGATTA	0.127
CTAATTAC	0.24
CTAACCAA	0.0775
ATTGTGAC	0.0953
ATCGACAT	0.0947
ACGTTTCG	-0.0249
AGGCCACG	-0.155
CTCTATAC	-0.0333
AGTGATTC	-0.0118
CGGCCAAG	-0.069
ACGCATAA	0.0967
ATCCGGAC	-0.149
